Assay results taken from PubChem BioAssay (EPA / NIEHS).
“And” between values parts separate entries of the source, which are not always exact repeats. Equal values may be shown once. Results filed as inconclusive are left out. Some compounds were tested as several samples or in several runs, with calls that do not always agree. The source made the active and inactive calls. The calls were made as follows: active = hit-call score of the fitted dose curve at least 0.9, where 1 is the maximum; inconclusive = response in the unintended direction; inactive = score below 0.9.

Experiments:
[1] = ATG_XTT_Cytotoxicity: Cytotoxicity Assessment in the Attagene TRANS-FACTORIAL HepG2 Assay (AID 2283584);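 as to AC50: XTT signal for cell number as viability in transfected HepG2 cells; cells exposed to compound for 24 h before reading; active means loss of viability signal versus DMSO baseline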
In short: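 24 h chemical exposure of reporter-transfected HepG2; XTT signal loss vs DMSO indicates cytotoxicity.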

[2] = TOX21_p53_BLA_p2_viability: Viability Assessment in the Tox21 HCT-116 p53 Agonism Beta-lactamase Assay, Phase 2 (AID 2283591);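 also: compound exposure lasted 16 h at 37 °C; actives lower the ATP signal meaning cytotoxicity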
In short: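 Cytotoxicity readout: CellTiter-Glo ATP luminescence, 30 min at room temperature, after the beta-lactamase read. Cells were HCT116 exposed 16 h at 37C to compounds pin-transferred at 217-fold dilution from DMSO stocks.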

[3] = target: Cellular tumor antigen p53 (Homo sapiens) (UniProt P04637); assay: TOX21_p53_BLA_p2_ratio: Tox21 HCT-116 p53 Agonism Beta-lactamase Assay, Ratio, Phase 2 (AID 2283592)
In short: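 Human colon HCT116 cells with an inducible p53 beta-lactamase reporter are exposed to test chemicals for 16 h at 37C. Reporter induction is read as the 460/530 nm emission ratio after CCF4-AM loading, normalized to DMSO.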

[4] = TOX21_p53_BLA_p3_viability: Viability Assessment in the Tox21 HCT-116 p53 Agonism Beta-lactamase Assay, Phase 3 (AID 2283593);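 also: cells exposed to compound for 16 h before reading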
In short: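 Cellular ATP was quantified by CellTiter-Glo luminescence, read after 30 min at room temperature. Beforehand, HCT116 cells (4000/well) received compound 5 h post-seeding, 217-fold diluted from DMSO, then incubated 16 h at 37C.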

Cellular tumor antigen p53 (Homo sapiens), sequence (P04637 whole entry, looked up): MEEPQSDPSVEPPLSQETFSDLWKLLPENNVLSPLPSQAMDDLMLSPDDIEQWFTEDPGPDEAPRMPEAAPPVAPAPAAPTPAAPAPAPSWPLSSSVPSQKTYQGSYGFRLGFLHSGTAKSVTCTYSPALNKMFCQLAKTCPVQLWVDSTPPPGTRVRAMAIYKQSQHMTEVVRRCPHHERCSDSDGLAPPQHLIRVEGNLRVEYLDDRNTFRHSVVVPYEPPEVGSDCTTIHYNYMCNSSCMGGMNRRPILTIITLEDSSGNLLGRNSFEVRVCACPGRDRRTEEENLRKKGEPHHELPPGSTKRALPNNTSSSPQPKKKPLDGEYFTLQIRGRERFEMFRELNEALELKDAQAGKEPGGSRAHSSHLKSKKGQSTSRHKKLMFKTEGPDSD

SMILES | outcome [1] | outcome [2] | outcome [3] | outcome [4] | AC50 [3] | AC50 [2] | AC50 [4] | AC50 [1]
CC(O)COc1ccccc1 (stereo not drawn) | inactive | inactive | inactive | inactive | – | – | – | –
Nc1ccc(O)c(C(=O)O)c1 | inactive | inactive | inactive | inactive | – | – | – | –
CC(C)(C)c1ccc(O)c(O)c1 | inactive | inactive | inactive | inactive | – | – | – | –
O=c1cc(-c2ccccc2)oc2ccc3ccccc3c12 | inactive | inactive | inactive | inactive | – | – | – | –
O=C1OC2(c3ccccc31)c1cc(I)c(O)c(I)c1Oc1c2cc(I)c(O)c1I | inactive | inactive | inactive | inactive | 78.6 µM (active) | – | – | –
CC1=CC(=O)c2ccccc2C1=O | inactive | inactive | inactive | – | – | 51.1 µM (active) | 35.7 µM (active) and 36.7 µM (active) | –
COc1cc([N+](=O)[O-])ccc1N | inactive | inactive | inactive | inactive | – | – | – | –
Cc1ccccc1C(OCCN(C)C)c1ccccc1 (stereo not drawn) | inactive | inactive | inactive | inactive | – | – | – | –
O=C1OC(=O)c2cc(-c3ccc4c(c3)C(=O)OC4=O)ccc21 | inactive | inactive | inactive | inactive | – | – | – | –
C[C@]12CC[C@@H]3c4ccc(O)cc4CC[C@H]3[C@@H]1CC[C@@H]2OC(=O)CCC1CCCC1 | inactive | inactive | inactive | inactive | – | – | – | –
Cc1cc(Cc2cc(C)cc(C(C)(C)C)c2O)c(O)c(C(C)(C)C)c1 | – | – | – | – | 27.1 µM (active) and 46 µM (active) | 10.8 µM (active) and 10.5 µM (active) | 19.1 µM (active) and 20.2 µM (active) | 74.7 µM (active)
CN(C)c1ccc(C(=C2C=CC(=[N+](C)C)C=C2)c2ccccc2)cc1 | – | inactive | – | inactive | 9.06 µM (active) and 39.7 µM (active) | 1.83 µM (active) | 1.15 µM (active) | 10.1 µM (active) and 7.71 µM (active)
Cc1cc(=O)oc2cc(O)ccc12 | inactive | inactive | inactive | inactive | – | – | – | –
CC(C)(O)C(=O)c1ccccc1 | inactive | inactive | inactive | inactive | – | – | – | –
NCCN | inactive | inactive | inactive | – | – | – | – | –
Oc1ccc(Cc2ccccc2O)cc1 | inactive | inactive | inactive | inactive | – | – | – | –
CCCCCCCCCCCCCC[n+]1ccccc1 | – | inactive | – | inactive | 4.85 µM (active) | – | – | 28.3 µM (active)
CC(C)(C)c1ccc(CCC=O)cc1 | inactive | inactive | inactive | inactive | – | – | – | –
C=CC(=O)OCC(CO)(COCC(COC(=O)C=C)(COC(=O)C=C)COC(=O)C=C)COC(=O)C=C | – | – | – | – | 78.7 µM (active) | 4.15 µM (active) | 3.91 µM (active) | 29.3 µM (active)
Cc1ccc(C)c(S(=O)(=O)O)c1 | inactive | inactive | inactive | – | – | – | – | –
O=C1c2ccccc2C(=O)c2c(O)c(O)cc(O)c21 | inactive | inactive | – | – | 42.8 µM (active) | – | – | –
CC=O | inactive | – | – | – | 3.17 µM (active) | 46.2 µM (active) | 86.1 µM (active) | –
CCCCCCc1ccc(N)cc1 | inactive | inactive | inactive | inactive | – | – | – | –
Nc1cc(Cl)c(-c2cc(Cl)c(N)cc2Cl)cc1Cl | inactive | – | – | – | 69 µM (active) and 81.7 µM (active) | 31.3 µM (active) and 40.9 µM (active) | 70.8 µM (active) and 63.8 µM (active) | –
NCc1cccc(CN)c1 | inactive | inactive | inactive | – | – | – | – | –
CCCCCCCCCCCC(=O)NCCCN(C)C | inactive | – | – | – | 87.1 µM (active) | 44.2 µM (active) | 47.3 µM (active) | –
COc1ccccc1NC(=O)c1cc2ccccc2cc1O | inactive | inactive | – | inactive | 14 µM (active) | – | – | –
CCCCCCOC(=O)c1ccc(O)cc1 | – | inactive | inactive | inactive | 67.3 µM (active) | – | – | 149 µM (active)
c1cnc2c(c1)ccc1cccnc12 | inactive | inactive | inactive | inactive | 38.3 µM (active) | – | – | –
Oc1c(Cl)cc(Cl)cc1Sc1cc(Cl)cc(Cl)c1O | – | inactive | – | inactive | – | 43.1 µM (active) and 23.4 µM (active) and 76.2 µM (active) | 73.1 µM (active) and 36.2 µM (active) and 1.49 µM (active) | 41.5 µM (active)
